# Measurements taken from PubChem BioAssay (Tox21).
# Results filed as inconclusive are left out. The source made the active and inactive calls. Unless noted, the call rests on the fitted dose curve.
# Experiment: qHTS assay to identify small molecule agonists of the hypoxia (HIF-1) signaling pathway - cell viability counter screen (AID 1224844); further: nearly all actives have a fitted effect of over 50% in size
# Conditions: HRE-bla ME-180 viability, CellTiter-Glo luminescence, 17 h; series mostly up to 76.8 µM; activity change, negative = cytotoxicity: at the top concentration
# Outline: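 Same wells as the HIF-1 reporter screen; ME-180 cells carrying HRE-bla, 17 hr treatment at 37C; CellTiter-Glo luminescence read after 30 min at room temperature.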
# On the % scale 0 is the no-effect control and ±100 the full control effect.
row,Structure (SMILES),"activity change, negative = cytotoxicity"
1,CCCCCCCCCCCCN1CCOCC1,-5.26% (inactive)
2,CC(=O)c1ccc(Cl)c(Cl)c1Cl,0.677% (inactive)
3,CC(C(=O)O)c1ccc(/C=C2\CCCCC2=O)cc1 (configuration not stated),6.73% [at 35.3 µM] (inactive)
4,COC=O,10.2% [at 6.97 µM] (inactive)
5,Cc1c(N=C=O)cccc1N=C=O,-1.84% (inactive)
6,CC(=O)c1cccnc1,0.978% (inactive)
7,O=[N+]([O-])c1ccc(Cl)cc1Cl,0.136% (inactive)
8,CCCCCCCCNC,0.583% (inactive)
9,C=C(C)C(=O)OCCCCCCCCCCOC(=O)C(=C)C,9.15% (inactive)
10,Cc1cc(C)c(C)c(O)c1,0.251% (inactive)
11,CCN(CC)CC(=O)OCC(=O)[C@@]1(O)CC[C@H]2[C@@H]3CCC4=CC(=O)CC[C@]4(C)[C@H]3[C@@H](O)C[C@@]21C,-13.1% [at 35.3 µM] (inactive)
12,CC1=C(C)C(=O)C(CCCCC#CCCCC#CCO)=C(C)C1=O,24.5% [at 35.3 µM] (inactive)
13,C=CC(=O)OCCCCCCCCCC,-0.397% (inactive)
14,O=C(Cl)c1ccc(F)c(Cl)c1,-26.9% (inactive)
15,O=C(NC1CCN(CCc2c[nH]c3ccccc23)CC1)c1ccccc1,-0.2% [at 35.3 µM] (inactive)
16,CCOc1ccccc1O,-0.244% (inactive)
17,CCN(CCCCOC(=O)c1ccc(OC)c(OC)c1)C(C)Cc1ccc(OC)cc1 (configuration not stated),-6.72% [at 35.3 µM] (inactive)
18,CC1(C)CC(O)CC(C)(C)N1[O],7% (inactive)

row,Structure (SMILES),"activity change, negative = cytotoxicity"
1,CC(=O)S[C@H](C(=O)N[C@H]1Cc2ccccc2[C@H]2CCC[C@@H](C(=O)O)N2C1=O)C(C)C,-4.75% (inactive)
2,CCOC(OCC)OCC,10.4% (inactive)
3,Cc1c(Cl)cccc1Nc1ccccc1C(=O)O,8.81% [at 35.3 µM] (inactive)
4,COC(=O)c1cc(Cl)ccc1[N+](=O)[O-],4.26% (inactive)
5,O=C(Nc1ccc2c(c1)Cc1ccccc1-2)C(F)(F)F,4.39% (inactive)
6,O=C(OCCCCCOC(=O)c1ccccc1)c1ccccc1,1.37% (inactive)
7,O=C1OC(=O)C2CC=CCC12 (configuration not stated),-8.24% (inactive)
8,O=C1C=CCCC1,-22.4% (inactive)
9,O=C(O)CNc1ccccc1,4.59% (inactive)
10,O=C(O)c1cccnc1Nc1cccc(C(F)(F)F)c1,18.1% [at 35.3 µM] (inactive)
11,O=Cc1ccc([N+](=O)[O-])cc1,0.291% (inactive)
12,O=C(Nc1ccccc1)c1cc([N+](=O)[O-])ccc1Cl,0.383% (inactive)
13,C/C=C1\[C@H]2C=C(C)C[C@]1(N)c1ccc(=O)[nH]c1C2,3.05% [at 35.3 µM] (inactive)
14,FC(F)(Cl)C(F)(Cl)Cl,-3.28% (inactive)
15,CC(CC(C#N)(c1ccccc1)C(C)C)N(C)C (configuration not stated),3.02% [at 35.3 µM] (inactive)
16,CO[C@@H]1COCC[C@@H]1N[C@@H]1CC[C@@](C(=O)N2CCc3ncc(C(F)(F)F)cc3C2)(C(C)C)C1,0.129% (inactive)
17,CC[C@H](NC(C)C)[C@H](O)c1ccc(O)c2[nH]c(=O)ccc12,5.53% [at 35.3 µM] (inactive)

# Experiment: qHTS assay to identify small molecule agonists of H2AX (AID 1224845; active means well fitted activation curve with a large enough effect in the signal ratio in the repeat runs, not every such curve was filed as active; the % refers to the signal ratio)
# Conditions: CHO-K1 phospho-H2AX Ser139 HTRF, 3 h; series mostly up to 154 µM; activation (H2AX phosphorylation): at the top concentration
# Outline: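 Wild-type CHO-K1 cells plated overnight, then exposed 3 hr at 37C to compounds at 15 concentrations (0.76% DMSO). Lysed, then HTRF anti-pH2AX(S139)-cryptate/anti-H2AX-d2 detection after 24 hr at room temperature; emissions 665 and 620 nm.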
row,Structure (SMILES),activation (H2AX phosphorylation)
1,CCCCCCCCCCCCN1CCOCC1,0.11% (inactive)
2,CC(=O)c1ccc(Cl)c(Cl)c1Cl,9.46% (inactive)
3,CC(C(=O)O)c1ccc(/C=C2\CCCCC2=O)cc1 (configuration not stated),2.5% [at 70.9 µM] (inactive)
4,COC=O,-1.42% [at 14 µM] (inactive)
5,Cc1c(N=C=O)cccc1N=C=O,-2.23% (inactive)
6,CC(=O)c1cccnc1,0.702% (inactive)
7,O=[N+]([O-])c1ccc(Cl)cc1Cl,-0.826% (inactive)
8,CCCCCCCCNC,1.62% (inactive)
9,C=C(C)C(=O)OCCCCCCCCCCOC(=O)C(=C)C,-1.09% (inactive)
10,Cc1cc(C)c(C)c(O)c1,-0.204% (inactive)
11,CCC(=O)O[C@]1(C(=O)COC)[C@@H](C)C[C@H]2[C@@H]3CCC4=CC(=O)C=C[C@]4(C)C3(F)[C@@H](O)C[C@@]21C (some centres not stated),0.471% [at 70.9 µM] (inactive)
12,CCN(CC)CC(=O)OCC(=O)[C@@]1(O)CC[C@H]2[C@@H]3CCC4=CC(=O)CC[C@]4(C)[C@H]3[C@@H](O)C[C@@]21C,-1.46% [at 70.9 µM] (inactive)
13,C=CC(=O)OCCCCCCCCCC,-1.7% (inactive)
14,O=C(Cl)c1ccc(F)c(Cl)c1,2.9% (inactive)
15,O=C(NC1CCN(CCc2c[nH]c3ccccc23)CC1)c1ccccc1,-2.86% [at 70.9 µM] (inactive)
16,CCOc1ccccc1O,-2.17% (inactive)
17,CCN(CCCCOC(=O)c1ccc(OC)c(OC)c1)C(C)Cc1ccc(OC)cc1 (configuration not stated),-3.31% [at 70.9 µM] (inactive)
18,CC1(C)CC(O)CC(C)(C)N1[O],1.01% (inactive)

row,Structure (SMILES),activation (H2AX phosphorylation)
1,Cc1nc2sccn2c(=O)c1CCN1CCC(=C(c2ccc(F)cc2)c2ccc(F)cc2)CC1,-1.63% [at 70.9 µM] (inactive)
2,CCOC(OCC)OCC,0.396% (inactive)
3,Cc1c(Cl)cccc1Nc1ccccc1C(=O)O,-2.19% [at 70.9 µM] (inactive)
4,COC(=O)c1cc(Cl)ccc1[N+](=O)[O-],-0.678% (inactive)
5,O=C(Nc1ccc2c(c1)Cc1ccccc1-2)C(F)(F)F,-0.841% (inactive)
6,O=C(OCCCCCOC(=O)c1ccccc1)c1ccccc1,-1.76% (inactive)
7,O=C1OC(=O)C2CC=CCC12 (configuration not stated),0.0278% (inactive)
8,O=C1C=CCCC1,2.31% (inactive)
9,O=C(O)CNc1ccccc1,-2.93% (inactive)
10,O=C(O)c1cccnc1Nc1cccc(C(F)(F)F)c1,-3.25% [at 70.9 µM] (inactive)
11,O=Cc1ccc([N+](=O)[O-])cc1,-2.5% (inactive)
12,O=C(O)c1cccc(C(=O)O)c1C(=O)O,-0.535% (inactive)
13,O=C(Nc1ccccc1)c1cc([N+](=O)[O-])ccc1Cl,-1.78% (inactive)
14,C/C=C1\[C@H]2C=C(C)C[C@]1(N)c1ccc(=O)[nH]c1C2,-0.487% [at 70.9 µM] (inactive)
15,FC(F)(Cl)C(F)(Cl)Cl,0.0213% (inactive)
16,CC(CC(C#N)(c1ccccc1)C(C)C)N(C)C (configuration not stated),-2.21% [at 70.9 µM] (inactive)
17,CC[C@H](NC(C)C)[C@H](O)c1ccc(O)c2[nH]c(=O)ccc12,-0.0529% [at 70.9 µM] (inactive)

# Experiment: qHTS assay to identify small molecule agonists of the hypoxia (HIF-1) signaling pathway (AID 1224846; active means well fitted activation curve with a large enough effect in the signal ratio in the repeat runs, not every such curve was filed as active; the % refers to the signal ratio)
# Conditions: HRE-bla ME-180 cells, beta-lactamase ratio, 17 h; series mostly up to 76.8 µM; activation: at the top concentration
# Outline: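 In ME-180 cells bearing an HRE-bla construct, 17 h treatment with DMSO-dissolved compounds at 37C was followed by CCF4-AM loading to quantify reporter induction.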
row,Structure (SMILES),activation
1,CCCCCCCCCCCCN1CCOCC1,0.869% (inactive)
2,CC(=O)c1ccc(Cl)c(Cl)c1Cl,0.0863% (inactive)
3,CC(C(=O)O)c1ccc(/C=C2\CCCCC2=O)cc1 (configuration not stated),0.515% [at 35.5 µM] (inactive)
4,COC=O,-0.206% [at 7.01 µM] (inactive)
5,CC(=O)c1cccnc1,0.474% (inactive)
6,O=[N+]([O-])c1ccc(Cl)cc1Cl,-1.31% (inactive)
7,CCCCCCCCNC,0.0686% (inactive)
8,C=C(C)C(=O)OCCCCCCCCCCOC(=O)C(=C)C,-0.893% (inactive)
9,Cc1cc(C)c(C)c(O)c1,-0.0915% (inactive)
10,CCC(=O)O[C@]1(C(=O)COC)[C@@H](C)C[C@H]2[C@@H]3CCC4=CC(=O)C=C[C@]4(C)C3(F)[C@@H](O)C[C@@]21C (some centres not stated),-1.24% [at 35.5 µM] (inactive)
11,CC1=C(C)C(=O)C(CCCCC#CCCCC#CCO)=C(C)C1=O,0.9% [at 35.5 µM] (inactive)
12,C=CC(=O)OCCCCCCCCCC,0.799% (inactive)
13,O=C(Cl)c1ccc(F)c(Cl)c1,-0.868% (inactive)
14,O=C(NC1CCN(CCc2c[nH]c3ccccc23)CC1)c1ccccc1,1.02% [at 35.5 µM] (inactive)
15,CCOc1ccccc1O,-0.113% (inactive)
16,CC1(C)CC(O)CC(C)(C)N1[O],-1.24% (inactive)

row,Structure (SMILES),activation
1,Cc1nc2sccn2c(=O)c1CCN1CCC(=C(c2ccc(F)cc2)c2ccc(F)cc2)CC1,2.76% [at 35.5 µM] (inactive)
2,CC(=O)S[C@H](C(=O)N[C@H]1Cc2ccccc2[C@H]2CCC[C@@H](C(=O)O)N2C1=O)C(C)C,-0.569% (inactive)
3,CCOC(OCC)OCC,-1.19% (inactive)
4,COC(=O)c1cc(Cl)ccc1[N+](=O)[O-],0.102% (inactive)
5,O=C(Nc1ccc2c(c1)Cc1ccccc1-2)C(F)(F)F,1.84% (inactive)
6,O=C(OCCCCCOC(=O)c1ccccc1)c1ccccc1,-0.327% (inactive)
7,O=C1OC(=O)C2CC=CCC12 (configuration not stated),-0.728% (inactive)
8,O=C1C=CCCC1,0.798% (inactive)
9,O=C(O)CNc1ccccc1,0.0572% (inactive)
10,O=Cc1ccc([N+](=O)[O-])cc1,-0.709% (inactive)
11,O=C(O)c1cccc(C(=O)O)c1C(=O)O,-0.374% (inactive)
12,O=C(Nc1ccccc1)c1cc([N+](=O)[O-])ccc1Cl,-0.928% (inactive)
13,C/C=C1\[C@H]2C=C(C)C[C@]1(N)c1ccc(=O)[nH]c1C2,-0.284% [at 35.5 µM] (inactive)
14,FC(F)(Cl)C(F)(Cl)Cl,0.488% (inactive)
15,CC(CC(C#N)(c1ccccc1)C(C)C)N(C)C (configuration not stated),0.902% [at 35.5 µM] (inactive)
16,CO[C@@H]1COCC[C@@H]1N[C@@H]1CC[C@@](C(=O)N2CCc3ncc(C(F)(F)F)cc3C2)(C(C)C)C1,-0.21% (inactive)
